Measurements as given in PubChem BioAssay.
Where “and” joins values, the source holds several entries; their conditions need not be identical. Equal values may be shown once. Calls of active or inactive are those of the source. Unless noted, no rule for the calls is given here.

How the values were obtained:
[1] = Cy5 fluorescence interference with SSB-bound oligo, artefact control for HCV NS3 helicase inhibitor project, biochemical, NIH Clinical Collection, E. coli SSB (AID 743268)
[2] = system: Hepatitis C virus NS3 helicase; experiment: HCV NS3 helicase inhibitors, primary screen, biochemical, fluorescence polarization, NIH Clinical Collection (AID 743270); conditions: NS3 helicase binding to Cy5-dT15 DNA, stronger effect = higher value, concentration not given here
[3] = target: Single-stranded DNA-binding protein (Escherichia coli (strain K12)) (UniProt P0AGE0); experiment: E. coli SSB displacement from DNA, counter-screen for HCV NS3 helicase inhibitor project, biochemical, fluorescence polarization, NIH Clinical Collection (AID 743271; in the data active = inhibition above about 28%); conditions: stronger effect = higher value, concentration not given here
[4] = fluorescence interference in NS3h assay format, artefact control for HCV NS3 helicase inhibitor project, biochemical, NIH Clinical Collection (AID 743272); conditions: fluorescence interference counterscreen, stronger effect = lower value;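 also: HCV NS3 helicase with a Cy5 labelled single stranded DNA probe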
[5] = stimulators of nuclear beta-catenin in C2C12, primary screen, imaging, WNT3A-conditioned medium, mouse C2C12, NPC library (AID 1117326; in the data active = nuclear beta-catenin stimulation mostly above about 4.2%, no sharp cut-off; inactive = mostly below about 10%); conditions: stronger effect = higher value
[6] = stimulators of insulin release from INS-1E, primary screen, cell-based, 5 mM glucose, NPC library (AID 1117329;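 active = compound raises insulin release from rat beta cells at 5 mM glucose, no numeric limit stated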); conditions: rat INS-1E insulin secretion, at 10 µM, stronger effect = higher value
[7] = growth inhibition of GSK3B-pretreated HCT116 cells – cell-based, CellTiter-Glo, 0.2 to 20 µM (AID 1117336;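 active = compounds lowering colon cancer cell viability after pretreatment blocking the GSK3B kinase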); conditions: HCT116 viability after GSK3B inhibitor, at 20 µM, stronger effect = higher value
[8] = inhibition of endothelial tube formation, primary screen, imaging, VEGF stimulated, CD31 staining, tube area, NPC library (AID 1117340;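 active = compound that reduces growth-factor-driven endothelial tube area in a mixed cell culture, no cutoff stated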); conditions: VEGF-stimulated ADSC/ECFC co-culture, at 10 µM, stronger effect = higher value
[9] = glucagon-like peptide 1 release enhancers, primary assay, NCI-H716 cell line, NPC library (AID 1117341;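 active = compound raises GLP1 secretion from the human gut endocrine cells, with no numeric limit stated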); conditions: NCI-H716 cells, at 10 µM, stronger effect = higher value
[10] = HCT116 colon cancer cell growth inhibition, primary screen, CellTiter-Glo luminescence, NPC library (AID 1117342;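 active = compounds that lower survival of HCT116 colon cancer cells in the luminescence readout, no numeric limit stated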); conditions: at 20 µM (top of the series)
[11] = CellTiter-Glo luminescent readout of SW480 viability loss, NPC library primary (AID 1117343;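 active = compounds that lower viability of the colon cancer cells in the luminescence readout, with no numeric limit stated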); conditions: CellTiter-Glo luminescence; at 20 µM (top of the series)
[12] = decreased DLD-1 cellular survival, CellTiter-Glo luminescent readout, NPC compound collection, primary HTS (AID 1117346;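 active = compounds that lower survival of DLD-1 colon cancer cells in the luminescence readout, no cutoff given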); conditions: DLD-1 viability, CellTiter-Glo luminescence; at 20 µM (top of the series)
[13] = target: 6-phosphogluconate dehydrogenase, decarboxylating (Homo sapiens) (UniProt P52209); experiment: 6PGD enzyme inhibitors, primary screen, biochemical, human, recombinant enzyme, NADPH absorbance (AID 1159550;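 active = at least 20% inhibition of 6-phosphogluconate dehydrogenase activity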); conditions: recombinant 6PGD, NADPH absorbance 341 nm; at 10 µM; stronger effect = higher value
[14] = sensitizers of A549 cells to miR-34 induction, primary screen, imaging, A549 dox-inducible miR-34, nuclei and caspase counts (AID 1347080;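 active = compounds whose cell count with miR-34 switched on is under 0.7 times the count with it off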); conditions: A549 miR-34 inducible, Hoechst nuclei count, 48 h
[15] = survival rescue of mitochondrial mutant cells in low glucose, primary screen, MELAS cybrids, Rieske KO mouse fibroblasts, CellTiter-Glo (AID 1508586;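 active = mean z-score across replicates of 1.96 or higher in either the MELAS or the Rieske mutant cell line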;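 also: z relative to plate mean and SD of compound and empty wells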)
[16] = target: NAD(+) hydrolase SARM1 (Homo sapiens) (UniProt Q6SZW1); experiment: SARM1 TIR NADase inhibitors, cell lysate, NAD-Glo luminescence (AID 1508614;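 active = compound whose remaining NAD level is above about 45 nM, limit read from the data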;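 also: higher remaining NAD means stronger inhibition of SARM1 NADase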); conditions: SAM-TIR HEK293T lysate NADase, at 1 µM, stronger effect = higher value
[17] = target: Mitogen-activated protein kinase 7 (Homo sapiens) (UniProt Q13164); experiment: ERK5 transactivation activators in reporter cells, primary screen, cell-based, HTS (AID 1508626;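 active = luciferase signal above three times the same-plate solvent-only control wells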;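 also: luciferase driven by Gal4-ERK5 fusion binding five Gal4 sites before minimal TATA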); conditions: HeLa Gal4-ERK5 transactivation, 18 h, at 5 µM, stronger effect = higher value
[18] = system: F380Y; experiment: modulators of BK channel variants, profiling panel, selectivity assay, cell-based, U2OS BacMam, thallium flux, beta subunits (AID 1259406;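 active = thallium flux through the channel raised or lowered by more than 3 SD from vehicle-only wells, actives on both sides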;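 also: initial slope of Thallos dye fluorescence rise after thallium is added; log ratio against the mean of 0.3% DMSO vehicle wells on the same plate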); conditions: at 30 µM
[19] = differential killing of epithelial or mesenchymal cells, primary screen, imaging, PC-3E GFP, TEM4-18 mCherry, co-culture (AID 1345086;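 active = compounds killing one labelled cell type while sparing the other, by normalised counts and ratio limits, not self-fluorescent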;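 as to all read-outs here: cells exposed to compound for 72 h before imaging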;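 as to red/green cell ratio (normalised): normalised mesenchymal count divided by normalised epithelial count so high means epithelial killing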); conditions: imaging cell counts, at 1 µM; for red/green cell ratio (normalised): actives lie on both sides, counts scaled to control wells, 1 = unselective
[20] = liver-stage malaria parasite growth inhibition, primary screen, cell-based, HepG2, luciferase luminescence, HepG2 viability (AID 624349; in the data active = parasite load remaining mostly below about 12%, no sharp cut-off; inactive = mostly above about 10%;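 also: 100% = mean of DMSO negative control wells on the same plate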); conditions: P. berghei liver stage in HepG2, luciferase luminescence, concentration not given here; parasite load remaining: stronger effect = lower value; viability: measured here: HepG2 viability without parasites
[21] = stronger effect = lower value, cell number ratio, induced over uninduced
[22] = measured here: relative caspase fold change +Dox/-Dox
[23] = measured here: total cells with miR-34 induction, stronger effect = lower value
[24] = measured here: total cells without miR-34 induction
[25] = MELAS cybrid survival, CellTiter-Glo 48 h, stronger effect = higher value
[26] = Rieske KO mouse fibroblast survival, CellTiter-Glo 72 h
[27] = measured here: epithelial PC-3E GFP cell survival
[28] = measured here: mesenchymal TEM4-18 mCherry cell survival

NAD(+) hydrolase SARM1 (Homo sapiens), sequence (Q6SZW1 whole entry, looked up, the tested form may be a part): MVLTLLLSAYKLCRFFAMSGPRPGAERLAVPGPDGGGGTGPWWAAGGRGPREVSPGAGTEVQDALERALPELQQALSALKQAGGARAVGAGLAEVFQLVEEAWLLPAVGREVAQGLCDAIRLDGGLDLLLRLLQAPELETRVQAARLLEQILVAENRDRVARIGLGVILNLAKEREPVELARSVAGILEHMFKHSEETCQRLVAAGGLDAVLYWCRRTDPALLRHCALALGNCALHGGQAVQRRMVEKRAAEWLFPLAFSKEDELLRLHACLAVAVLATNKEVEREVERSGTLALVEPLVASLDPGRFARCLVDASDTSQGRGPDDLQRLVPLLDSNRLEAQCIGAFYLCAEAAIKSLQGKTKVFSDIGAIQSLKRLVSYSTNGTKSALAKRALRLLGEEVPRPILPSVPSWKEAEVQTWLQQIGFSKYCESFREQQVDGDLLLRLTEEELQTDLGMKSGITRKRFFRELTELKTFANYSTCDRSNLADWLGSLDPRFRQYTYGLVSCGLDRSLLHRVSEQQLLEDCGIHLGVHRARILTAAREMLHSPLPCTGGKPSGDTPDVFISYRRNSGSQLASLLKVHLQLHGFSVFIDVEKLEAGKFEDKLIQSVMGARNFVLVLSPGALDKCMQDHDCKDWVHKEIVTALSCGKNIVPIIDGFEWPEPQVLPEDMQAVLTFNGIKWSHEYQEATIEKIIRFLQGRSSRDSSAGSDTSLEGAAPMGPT
6-phosphogluconate dehydrogenase, decarboxylating (Homo sapiens), sequence (P52209 whole entry, looked up): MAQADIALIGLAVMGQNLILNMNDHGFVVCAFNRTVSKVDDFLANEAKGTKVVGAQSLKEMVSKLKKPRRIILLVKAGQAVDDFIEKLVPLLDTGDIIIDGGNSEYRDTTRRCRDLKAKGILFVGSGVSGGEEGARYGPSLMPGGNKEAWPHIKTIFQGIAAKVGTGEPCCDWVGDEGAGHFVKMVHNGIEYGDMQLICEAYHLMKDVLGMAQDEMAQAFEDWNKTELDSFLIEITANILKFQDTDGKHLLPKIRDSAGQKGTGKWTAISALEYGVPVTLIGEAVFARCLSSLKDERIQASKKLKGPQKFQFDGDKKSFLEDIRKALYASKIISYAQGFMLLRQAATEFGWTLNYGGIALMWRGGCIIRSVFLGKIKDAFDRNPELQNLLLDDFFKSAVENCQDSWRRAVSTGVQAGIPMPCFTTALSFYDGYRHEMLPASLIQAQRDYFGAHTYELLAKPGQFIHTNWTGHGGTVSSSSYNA
Mitogen-activated protein kinase 7 (Homo sapiens), sequence (Q13164 whole entry, looked up, the tested form may be a part): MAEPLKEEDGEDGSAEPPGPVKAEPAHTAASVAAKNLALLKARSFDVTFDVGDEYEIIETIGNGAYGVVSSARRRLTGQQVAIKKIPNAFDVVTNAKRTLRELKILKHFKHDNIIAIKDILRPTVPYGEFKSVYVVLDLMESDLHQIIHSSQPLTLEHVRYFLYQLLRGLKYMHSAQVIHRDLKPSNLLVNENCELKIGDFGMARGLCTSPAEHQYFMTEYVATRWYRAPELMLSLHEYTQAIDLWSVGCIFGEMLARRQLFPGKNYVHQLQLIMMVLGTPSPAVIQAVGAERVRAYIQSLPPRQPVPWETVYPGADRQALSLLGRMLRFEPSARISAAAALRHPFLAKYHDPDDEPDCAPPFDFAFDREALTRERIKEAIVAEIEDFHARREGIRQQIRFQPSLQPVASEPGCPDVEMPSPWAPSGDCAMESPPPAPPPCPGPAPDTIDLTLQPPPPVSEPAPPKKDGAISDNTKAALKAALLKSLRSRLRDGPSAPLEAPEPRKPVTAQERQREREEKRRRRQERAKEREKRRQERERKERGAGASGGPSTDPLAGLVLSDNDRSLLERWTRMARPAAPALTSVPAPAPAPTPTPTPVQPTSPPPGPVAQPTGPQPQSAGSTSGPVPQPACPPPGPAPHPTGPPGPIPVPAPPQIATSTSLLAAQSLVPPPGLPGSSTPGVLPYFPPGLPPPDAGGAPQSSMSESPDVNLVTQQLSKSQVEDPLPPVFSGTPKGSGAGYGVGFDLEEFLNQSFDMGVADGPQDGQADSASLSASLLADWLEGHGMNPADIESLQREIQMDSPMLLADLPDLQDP

C[C@]12C=CC(=O)C=C1CC[C@@H]1[C@@H]2C(=O)C[C@@]2(C)[C@H]1CC[C@]2(O)C(=O)CO
inactive: inhibition [2] -0.45% | inhibition [3] -1.24% | fluorescence ratio [4] 0.95 | nuclear beta-catenin stimulation ([5]; at 10 µM) 0.6% | insulin secretion stimulation [6] -2.5% | viability decrease [7] -21.3% | tube area decrease [8] -13.7% | GLP1 secretion stimulation [9] 0.9% | inhibition of viability [10] -8.2% | viability decrease (inhibition) [11] -6.4% | viability decrease (inhibition) [12] -11.6% | inhibition [13] -6.11% | fold change [14, 21] 0.98 and 0.843 and 0.886 | z-score [15, 25] 0.134 and 0.541 | remaining NAD [16] 10 nM | luciferase signal [17] 28 AU | log fold change Tl+ flux [18] 0.00715
10300 and 7950 and 9680: cell count [14, 23]
10500 and 9420 and 10900: cell count [14, 24]
1.65 and 0.777 and 1.15: fold change [14, 22]
0.8%: nuclear beta-catenin stimulation ([5]; stimulation, at 2 µM)
-0.259 and 0.148: z-score [15, 26]
active: fluorescence ratio [1] 0.107

c1ccc(-c2ccc(C(c3ccccc3)n3ccnc3)cc2)cc1 (configuration not stated)
-0.196 and 0.568 and 0.472: z-score [15, 26]
1.04: normalised cell number [19, 28]
inactive: fluorescence ratio [1] 1.01 | inhibition [2] 12.3% | inhibition [3] 8.37% | fluorescence ratio [4] 1.04 | nuclear beta-catenin stimulation ([5]; at 10 µM) -0.1% | insulin secretion stimulation [6] 0.3% | tube area decrease [8] 23.9% | GLP1 secretion stimulation [9] 8.2% | inhibition [13] 12.4% | red/green cell ratio (normalised) [19] 1.06 | z-score [15, 25] -0.456 and -0.0732 and 0.0643 | remaining NAD [16] 10 nM | luciferase signal [17] 56 AU | log fold change Tl+ flux [18] -0.00418
active: viability decrease [7] 99.7% | inhibition of viability [10] 101% | viability decrease (inhibition) [11] 141% | viability decrease (inhibition) [12] 104%
0.5%: nuclear beta-catenin stimulation ([5]; stimulation, at 2 µM)
0.98: normalised cell number [19, 27]

COc1ccc([C@@H]2Sc3ccccc3N(CCN(C)C)C(=O)[C@@H]2OC(C)=O)cc1
-0.0359 and -0.282: z-score [15, 26]
inactive: fluorescence ratio [1] 0.95 | inhibition [2] -3.18% | inhibition [3] -2.76% | fluorescence ratio [4] 0.98 | nuclear beta-catenin stimulation ([5]; at 10 µM) 0.5% | insulin secretion stimulation [6] 1.15% | viability decrease [7] 17% | tube area decrease [8] -3.8% | GLP1 secretion stimulation [9] 2.5% | inhibition of viability [10] 32.9% | viability decrease (inhibition) [11] 47.4% | viability decrease (inhibition) [12] 32.3% | inhibition [13] -12.8% | z-score [15, 25] 0.628 and 0.162 | remaining NAD [16] 10 nM | luciferase signal [17] 68 AU | log fold change Tl+ flux [18] 0.0589
-0.4%: nuclear beta-catenin stimulation ([5]; stimulation, at 2 µM)

Cc1cccc(Nc2ccccc2C(=O)O)c1C
-0.308 and -0.333 and -1.12: z-score [15, 26]
inactive: fluorescence ratio [1] 1 | inhibition [2] -5% | inhibition [3] 1.05% | fluorescence ratio [4] 0.91 | nuclear beta-catenin stimulation ([5]; at 10 µM) 0.8% | insulin secretion stimulation [6] -1.6% | viability decrease [7] -0.3% | tube area decrease [8] 18% | GLP1 secretion stimulation [9] -0.1% | inhibition of viability [10] -21% | viability decrease (inhibition) [11] 29.6% | viability decrease (inhibition) [12] 2.25% | inhibition [13] 17.3% | red/green cell ratio (normalised) [19] 0.92 | z-score [15, 25] -0.21 and 0.386 and -0.378 | remaining NAD [16] 10 nM | luciferase signal [17] 232 AU | log fold change Tl+ flux [18] 0.0635
1.08: normalised cell number [19, 28]
0.4%: nuclear beta-catenin stimulation ([5]; stimulation, at 2 µM)
1.18: normalised cell number [19, 27]

Cc1onc(-c2ccccc2)c1-c1ccc(S(N)(=O)=O)cc1
inactive: parasite load remaining [20] 163% and 88.9% | fluorescence ratio [1] 1 | inhibition [2] -1.19% | inhibition [3] -2.41% | fluorescence ratio [4] 0.93 | nuclear beta-catenin stimulation ([5]; at 10 µM) 1.5% | insulin secretion stimulation [6] -0.9% | viability decrease [7] -37.3% | tube area decrease [8] 32.7% | GLP1 secretion stimulation [9] 4.8% | inhibition of viability [10] 33.5% | viability decrease (inhibition) [12] 32.5% | inhibition [13] -1.63% | fold change [14, 21] 0.904 and 0.903 | z-score [15, 25] -0.154 and 0.659 | luciferase signal [17] 64 AU | log fold change Tl+ flux [18] 0.0649
90.7% and 71.3%: viability [20]
8880 and 8040: cell count [14, 23]
1.68 and 0.72: fold change [14, 22]
active: viability decrease (inhibition) [11] 54%
9820 and 8900: cell count [14, 24]
1.6%: nuclear beta-catenin stimulation ([5]; stimulation, at 2 µM)
-0.131 and 0.628: z-score [15, 26]

CN[C@@H]1[C@H](O)[C@H](NC)[C@H]2O[C@@]3(O)C(=O)C[C@@H](C)O[C@H]3O[C@@H]2[C@H]1O
0.94: normalised cell number [19, 27]
inactive: fluorescence ratio [1] 1.06 | inhibition [2] -5% | inhibition [3] -4.29% | fluorescence ratio [4] 1.01 | nuclear beta-catenin stimulation ([5]; at 10 µM) 0.2% | insulin secretion stimulation [6] -0.2% | viability decrease [7] 12.5% | tube area decrease [8] -8.4% | inhibition of viability [10] 6.2% | viability decrease (inhibition) [11] 12.1% | viability decrease (inhibition) [12] 3.7% | inhibition [13] -6.86% | red/green cell ratio (normalised) [19] 1.39 | z-score [15, 25] 0.0203 and 0.894 | remaining NAD [16] 10 nM | luciferase signal [17] 44 AU | log fold change Tl+ flux [18] -0.0285
1.31: normalised cell number [19, 28]
0.169 and 0.769: z-score [15, 26]
active: GLP1 secretion stimulation [9] 23.7%
3.5%: nuclear beta-catenin stimulation ([5]; stimulation, at 2 µM)

CC(=O)[C@H]1CC[C@H]2[C@@H]3C[C@H](C)C4=CC(=O)CC[C@]4(C)[C@H]3[C@@H](O)C[C@]12C
1.33: z-score [15, 26]
6920 and 8680: cell count [14, 24]
1.06 and 1.54: fold change [14, 22]
-0.3%: nuclear beta-catenin stimulation ([5]; stimulation, at 2 µM)
inactive: parasite load remaining [20] 57.6% and 67.9% | fluorescence ratio [1] 0.93 | inhibition [2] -0.45% | inhibition [3] 0.29% | fluorescence ratio [4] 0.99 | nuclear beta-catenin stimulation ([5]; at 10 µM) 0.3% | insulin secretion stimulation [6] 0% | viability decrease [7] -48.8% | tube area decrease [8] 13.8% | GLP1 secretion stimulation [9] 0.4% | inhibition of viability [10] 14.4% | viability decrease (inhibition) [11] 11.1% | viability decrease (inhibition) [12] -5.4% | inhibition [13] -11.2% | fold change [14, 21] 0.951 and 0.798 | z-score [15, 25] 0.756 | remaining NAD [16] 10 nM | luciferase signal [17] 84 AU | log fold change Tl+ flux [18] -0.0207
6580 and 6920: cell count [14, 23]
84.9% and 91.5%: viability [20]
